Screening results: PubChem BioAssay, National Center for Advancing Translational Sciences (NCATS)
HP1b chromo inh – blocks HP1-beta chromodomain binding to methylated histone tails; P83916; AlphaScreen HP1-beta / biotin-H3K9me3 peptide binding; Potency, µM (top dose mostly 114 µM), for the others: at the highest dose activity change, negative = inhibition, actives largely listed as inhibitors; 390,000 compounds, 0.56% hits; AID 540317; note: potency is the fitted concentration of half-maximal effect; nearly all actives have a fitted effect of over 70% in size
Target sequence (P83916 whole entry, looked up): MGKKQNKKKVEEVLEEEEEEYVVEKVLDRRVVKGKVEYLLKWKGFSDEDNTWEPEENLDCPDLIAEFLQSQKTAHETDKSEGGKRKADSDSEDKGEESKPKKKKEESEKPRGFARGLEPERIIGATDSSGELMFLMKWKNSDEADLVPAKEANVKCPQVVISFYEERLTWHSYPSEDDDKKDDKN
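Compound inhibition of the preformed complex between 50 nM HP1-beta and 50 nM biotinylated H3K9me3 peptide was read by AlphaScreen. Buffer was PBS pH 7.4 with 0.01% Tween-20. Incubations ran 30 min at room temperature, with 10 ug/mL donor/acceptor beads.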
JMJD2A Tudor inh – inhibitors of human JMJD2A Tudor domain. 390,000 compounds, 4.4% hits. AID 504339. AlphaScreen JMJD2A-Tudor / H3K4me3 peptide binding. Potency, µM (top dose mostly 114 µM), for inactives: at the highest dose activity change, negative = inhibition, actives largely listed as inhibitors. O75164; note: potency is the fitted concentration of half-maximal effect; % is set by controls: 0 for no effect and ±100 for the full control effect; nearly all actives have a fitted effect of over 50% in size
CtBP-E1A inh – inhibitors of CtBP/E1A interaction. 340,000 compounds, 0.49% hits. AlphaScreen GST-E1A/His-CtBP binding, 1536-well; stronger effect = lower value. activity change, % (concentration not given with the values); in the data active = activity change below about -65%; inconclusive = mostly about -30% to -63%; note: % is set by controls: 0 for no effect and ±100 for the full control effect
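Steps: dispense buffer (Tris pH 8.0, NaCl 300 mM, TCEP 1 mM, BSA, Tween 20); add 5X protein mix (GST-E1A, His-CtBP, 125 nM each); pin 23 nL compound; 2 h at 37 °C, dark; add 5X beads (50 ug/mL); 1 h; read.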
G9a block – G9a (human) methyltransferase inhibition; Q96KQ7; G9a H3K9 monomethylation, AlphaScreen, 2 h; Potency, µM (series often up to 102 µM), inactives show top-dose activity, negative = inhibition, most hits filed as inhibitors; 350,000 compounds, 8.8% hits; AID 504332; note: potency is the fitted concentration of half-maximal effect; % is set by controls: 0 for no effect and ±100 for the full control effect; nearly all actives have a fitted effect of over 75% in size
Target sequence (Q96KQ7 913-1193 limits assumed): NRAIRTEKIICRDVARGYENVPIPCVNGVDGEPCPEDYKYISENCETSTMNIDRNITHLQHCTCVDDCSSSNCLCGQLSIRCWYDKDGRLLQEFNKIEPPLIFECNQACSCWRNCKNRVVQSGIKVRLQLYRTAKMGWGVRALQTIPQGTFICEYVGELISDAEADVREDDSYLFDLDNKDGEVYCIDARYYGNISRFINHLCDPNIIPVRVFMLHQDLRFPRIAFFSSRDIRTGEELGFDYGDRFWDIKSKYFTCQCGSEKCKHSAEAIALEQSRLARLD
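Quantitative HTS format: methyltransferase activity on a biotin-tagged H3K9 peptide is measured by AlphaScreen, using a rabbit anti-monomethyl-H3K9 antibody with streptavidin donor and anti-IgG acceptor beads. Final levels are 20 nM enzyme, 500 nM peptide, 20 uM SAM; 2 h RT.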
Six1-Eya2 blk – inhibitors of human Six1/Eya2 interaction | Q15475+O00167 | AlphaScreen GST-Six1/His-Eya2 binding, biochemical; stronger effect = lower value | activity change, % (no concentration beside the values) | 360,000 compounds, 0.56% hits; in the data active = activity change below about -65%; inconclusive = mostly about -30% to -63%; note: % is set by controls: 0 for no effect and ±100 for the full control effect
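GST-Six1 + His-Eya2 (5X stock: 250/500 nM); Tris pH 8.0, 300 mM NaCl, 0.05% BSA, 0.02% Tween 20; GSH donor/Ni acceptor beads; 1 h 37 °C dark; AlphaScreen readout.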
BAZ2B block – BAZ2B (human) inhibition; Q9UIF8; Potency, µM (top dose mostly 114 µM), for the others: at the top dose activity change, negative = inhibition, actives largely listed as inhibitors; 360,000 compounds, 4.4% hits; AlphaScreen BAZ2B-H3K14Ac peptide displacement; note: potency is the fitted concentration of half-maximal effect; % is set by controls: 0 for no effect and ±100 for the full control effect; nearly all actives have a fitted effect of over 60% in size
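Compounds, titrated to a top concentration of 110 uM, were incubated 30 min at room temperature with preformed BAZ2B/acetyl-K14 H3 peptide complex (50 nM each). Proximity signal was measured by AlphaScreen after 20 min with beads.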
Starred values were filed as active, the others as inactive; u = inconclusive; x = no result given; [ ] = another dose, or the depositor's remark. Sampled rows, rich in hits. Any-hit rate of the full collection: about 10%. Unless noted, calls come from the whole dose curve; as a rule, active = well fitted inhibition curve with a large enough effect; inconclusive = small, poorly fitted or top-dose-only effect; inactive = no such curve, though single readings can be large or run the other way.

SMILES	HP1b chromo inh	JMJD2A Tudor inh	CtBP-E1A inh	G9a block	Six1-Eya2 blk	BAZ2B block
COc1ccc(NC(=O)C(CC(C)C)NS(=O)(=O)c2ccc3c(c2)oc(=O)n3C)cc1Cl (centres undefined)	14%	-17%	x	-2%[59 µM]	x	-4%
COc1ccc(C(=O)C2CCCN(Cc3cccn3-c3ccc(Cl)cn3)C2)c(OC)c1 (centres undefined)	-16%	-29%	-9	-19%	-17	56µM*
Cc1ccc2nc(NC(=O)CSc3nccn3Cc3ccc(F)cc3)sc2c1	-22%[57 µM]	u	x	u	x	u
CN[C@]1(C)[C@H]2CC[C@@H](C2)C1(C)C	x	x	x	24%[21.5 µM]	x	x
COc1ccc(N2C(=O)/C(=C/N(C)C)NC2=S)cc1	u	18µM*	7	3.5µM*	-1	-12%
CCN(CC)c1cc(CS(=O)c2ccccc2)nc(-c2ccccc2)n1 (centres undefined)	38%	-15%	-9	x	0	x
COCc1cc(C)nc2sc(C(=O)N3CCN(c4ccccc4)CC3)c(N)c12	62%	-8%	-16	u	12	-5%
CCCCOC(=O)Cn1c(=O)oc2ccc(C)cc21	51%	5%	4	11%[59 µM]	-1	18%
N#CC(C#N)=C1C=CC=CN1/C(=C\c1ccco1)C(=O)c1ccccc1	15%	-31%	-5	18µM*	-21	0%
COc1cccc(C(=O)n2nc(-c3ccco3)nc2NCc2cccs2)c1	-21%	4%	x	-48%[59 µM]	x	-5%
C=CCn1c(SCc2nc3scc(-c4ccccc4)c3c(=O)[nH]2)nnc1-c1ccccc1F	1%	-29%	-5	-8%[59 µM]	-5	-3%
O=[N+]([O-])c1ccc(NN=Cc2ccccc2O)nc1	23%	-24%	-79*	x	-78*	x
COC(=O)c1sc(NC(=O)COc2ccc(OC)cc2)nc1C	37%	-10%	10	x	3	x
O=C(O)C1Cc2ccccc2CN1C(=O)COc1ccc(Cl)cc1 (centres undefined)	18%	-1%	-4	45µM*	2	-19%
COc1cc2cc(C(=O)NC(C)c3cccc4ccccc34)c(N)nc2cc1OC (centres undefined)	x	x	-14	x	22	x
COc1ccc(NC(=O)CN(C)CC(=O)N2CCCCCC2)cc1	24%	14µM*	-7	56µM*	9	27%
O=C(/C=C/Nc1ccc(Br)cn1)c1cccc(OC(F)F)c1	70%	6%	x	-4%[12.7 µM]	-1	-3%
C#CCOCCOCCOCCNc1nc(N2CCN(C(=O)[C@H](CCCCN)n3cc(CC(C)O)nn3)CC2)nc(N2CCN(C(=O)[C@H](Cc3ccc(O)cc3)n3cc(CCO)nn3)CC2)n1 (some centres undefined)	14%	-22%	0	x	2	x
CN1CCc2c(sc(NC(=O)c3ccc(S(=O)(=O)N4CCCC4)cc3)c2C(N)=O)C1	25%	-10%	-8	15%	-4	-2%
COc1ccc(C2NC(=O)C(C#N)=C(S)N2c2ccc(C)cc2)cc1OC (centres undefined)	11%	-21%	-5	45µM*	4	-31%
O=C1C2C3C=CC(C4CC34)C2C(=O)N1/N=C/c1ccc([N+](=O)[O-])s1 (centres undefined)	32%	-4%[57.1 µM]	-1	26%[59 µM]	6	8%
O=C(C1CCCN(S(=O)(=O)c2cccc3nsnc23)C1)N1CCN(c2ccccc2Cl)CC1 (centres undefined)	21%	-33%	x	-31%[59 µM]	x	x
COc1ccc2c(c1)Sc1ccccc1N2	28µM*	40µM*	u	3.5µM*	u	20µM*
CCOC(=O)[C@H]1[C@H]2COc3ccc(OC)cc3[C@@H]2N2C(=O)CN(Cc3ccccc3)C(=O)[C@@]12C	66%	-11%	-3	5%[0.501 µM]	-1	-23%
C=CCOc1c(CNc2ccc3[nH]c(=O)[nH]c3c2)cccc1OC	u	45µM*	-20	x	-20	-7%
SMILES	HP1b chromo inh	JMJD2A Tudor inh	CtBP-E1A inh	G9a block	Six1-Eya2 blk	BAZ2B block
COCCNC(=S)N/N=C(\C)c1ccc(O)cc1	37%	-5%	-3	56%[59 µM]	-5	-13%
COc1cc(O)c(C(C)=O)c(OC)c1	46%	-23%	30	x	27	x
Cc1cccc2c1-c1sc(C(=O)N(C)c3cccc(Cl)c3)cc1CO2	108%	76%	x	56%[59 µM]	x	50%
O=C(CSc1nnc(Nc2ccccc2F)s1)Nc1cccc(S(=O)(=O)N2CCCCC2)c1	7%	u	-9	3.2µM*	-22	-10%
COc1cccc2sc(N(CCCN(C)C)C(=O)COc3ccc(Cl)cc3)nc12	26%	-20%	6	79µM*	0	x
CC(CCc1ccccc1)NC(=O)Cn1c(=O)nc(-c2ccccc2F)c2cc(Cl)ccc21 (centres undefined)	35%	-10%	x	5%[12.7 µM]	x	-10%
CCn1cc(CN2CCCC(CNS(=O)(=O)c3cccc4cccnc34)C2)cn1 (centres undefined)	24%	1%	1	x	1	-7%
COc1cc(-n2c(-c3ccccc3)n[nH]c2=S)c(OC)cc1Cl	33%	-18%	5	x	4	u
CCOC(=O)C1CCN(C(=S)NC(=O)c2cccs2)CC1	u	-35%	1	40µM*	-3	-22%
COc1ccc(C(=O)Nc2ccccc2C(=O)N2CCCCC2C)cc1 (centres undefined)	17%	-18%	0	34%[12.7 µM]	-7	0%
COC(=O)C(Cc1c[nH]c2ccccc12)NC(=O)c1cc(-c2ccc(OC)c(OC)c2)oc1C (centres undefined)	-39%	50µM*	-2	50µM*	u	-4%
COc1ccc(S(=O)(=O)N(Cc2ccc(OC)c(OC)c2)Cc2ccco2)cc1	9%	-12%	1	50µM*	-14	u
C=CCOc1ccc(C=CC(=O)c2c(O)c(OC)c(OC)c(OC)c2OC)cc1	50µM*	14µM*	-4	x	-2	x
Fc1ccccc1-n1c(-c2ccc3ccccc3n2)n[nH]c1=S	29%	-32%	-18	-138%[59 µM]	-1	u
Cc1ccc(CNC(=O)c2ccccc2N(C)S(C)(=O)=O)cc1	-10%	6%	-10	40µM*	58	-12%
N/C(=N\OCc1ccc([N+](=O)[O-])cc1)c1ccccn1	21%	-20%	4	u	-18	-18%
COC(=O)/C=c1/s/c(=C(\C#N)C(=O)NCc2ccco2)n(-c2ccccc2)c1=O	12%	-6%	-15	45µM*	-13	-7%
CNC(=O)c1[nH]cnc1C(=O)Nc1ccccn1	-2%	u	-13	x	-3	56µM*
c1cnc2c(OCc3cn4cccnc4n3)cccc2c1	5%	u	-26	3.2µM*	-2	u
